SMILES strings stand for the structures. Results filed as inconclusive are left out. Activity calls are given as the source filed them.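 The calls were made as follows, unless noted: active = binding below the plate cutoff, the plate median minus 3 SD, with a reading above zero; inconclusive = below the plate cutoff but reading exactly zero; inactive = the rest.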

The nature of experiment [1]: rapamycin-like changes in RPL19A-GFP expression – cell-based, S. cerevisiae, multiplex flow cytometry, primary screen (AID 1862; in the data active = percent of DMSO control GFP below about 86%;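 also: lower values mimic rapamycin by blocking the RPL19A rise seen in DMSO cells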). The settings on record: S. cerevisiae RPL19A-GFP strain, flow cytometry fluorescence, 3 h; at 10 µM; stronger effect = lower value. On the technique in general: Flow cytometry measures light scatter and fluorescence of single cells or particles in a stream.

Experiment [2] can be described thus: TOR pathway GLN3 branch reporter MEP2-GFP changes – S. cerevisiae, multiplex flow cytometry, primary screen (AID 1867;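 active = GFP response, as percent of the DMSO control, above the screen-wide mean plus 3 SD, about 139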;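 also: median GFP channel fluorescence of barcode-gated MEP2-GFP cells measured by flow cytometry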). The settings on record: S. cerevisiae MEP2-GFP strain, 3 h, at 10 µM, stronger effect = higher value, 100% means same as DMSO wells.
Experiment [3] can be described thus: TOR pathway RTG branch CIT2 reporter changes – S. cerevisiae, GFP fusion, multiplex flow cytometry, primary screen (AID 1870;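 active = percent response above a set limit, the screen-wide mean plus 3 SD, cut at about 130% in these data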;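 also: barcoded CIT2-GFP strain pooled with four other GFP strains with rapamycin as positive control; median GFP fluorescence per well over plate mean of DMSO wells so 100% = DMSO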). The settings on record: S. cerevisiae CIT2-GFP expression, 3 h, at 10 µM, stronger effect = higher value.
The nature of experiment [4]: TOR pathway LAP4-GFP level changes – S. cerevisiae, multiplex flow cytometry, primary screen (AID 1873;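 active = GFP signal, as percent of the solvent control, above the screen mean plus 3 SD, about 149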). The settings on record: S. cerevisiae LAP4-GFP expression, 3 h, at 10 µM, stronger effect = higher value.
Experiment [5] in a line: yeast AGP1-GFP level changes, GLN3 branch – cell-based, multiplex flow cytometry, S. cerevisiae, primary screen (AID 1887;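 active = GFP signal above the screen-wide mean plus 3 SD, that is over about 124.5% of the solvent control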;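 also: AGP1-GFP fusion strain of S. cerevisiae within a five-strain barcoded multiplex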). The settings on record: 3 h, at 10 µM, stronger effect = higher value.
Experiment [6] is described as follows: reduced mouse 2C T cell binding to pMHC/ICAM-1 vesicles – MLPCN validation set, flow cytometry, LFA-1/ICAM-1 modulator project, pilot screen (AID 2523;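 active = response below a set limit, under 55% cells CD8-positive and vesicle-bound, and CD8 cells' 90th-percentile brightness under 279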;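 as to vesicle binding response: mean PE anti-B7-1 fluorescence of CD8+ cells relative to row control; 100% = QL9-loaded vesicles with DMSO vehicle in the same plate row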). The settings on record: 2C mouse CD8+ T cells, at 7 µM, stronger effect = lower value; double positive events: measured here: CD8+/vesicle+ event percentage.
For experiment [7], the target named is Integrin beta-1 (Homo sapiens) + Integrin alpha-4 (Homo sapiens) (UniProt P13612+P05556). Description: alpha4beta1 integrin LIBS antibody binding reduction – U937 cells, HUTS-21 mAb, flow cytometry, validation set, VLA-4 allosteric modulator project, pilot screen (AID 2674;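 active = inhibition above 50%, about 3 SD of the validation set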;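 also: antibody binding induced by the VLA-4 ligand LDV present at three times its Kd; 0% = LDV ligand with antibody and no compound and 100% = antibody without LDV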). The note with it: HUTS-21 LIBS mAb binding, at 6.7 µM, stronger effect = higher value, binding induced by LDV ligand.

Experiment [8] is described as follows: calorie-restriction mimetic ROS inhibitors, yeast – validation compound set, pilot screen (AID 2706;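 active = superoxide response below 65% of plate, a cut near 3 SD across the whole screen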;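 also: yeast exposed to compound for one week at 30 degrees C before staining; 100% = mean of all compound wells on the same plate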). The settings on record: S. cerevisiae aging, superoxide DHE fluorescence; at 10 µM; stronger effect = lower value.
Experiment [9] addresses Beta-adrenergic receptor kinase 1 (Homo sapiens) (UniProt P25098). Description: GRK2 binders displacing RNA aptamer, biochemical, validation, human GRK2, bead flow cytometry (AID 488806;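 active = aptamer binding inhibition above 30%, about 3 SD of noise from non-fluorescent compounds; inactive = inhibition at or below 30%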). The note with it: bead-bound GRK2, FAM-aptamer displacement, at 10 µM, stronger effect = higher value.
Experiment [10] concerns the target Beta-2 adrenergic receptor (Homo sapiens) (UniProt P07550). Description: agonist-induced loss of surface beta2AR – cell-based, FAP fluorogen, flow cytometry, validation set, pilot screen (AID 504459;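 active = percent response above 42, roughly 3 SD of non-fluorescent test compounds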;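 also: agonist-driven loss of surface beta2AR via internalization measured by FAP dye flow cytometry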). The note with it: Am2.2-beta2AR cells, at 10 µM, stronger effect = higher value.
Experiment [11] has as its target AP-2 complex subunit beta (Homo sapiens) (UniProt P63010). In words: beta-arrestin/AP2 interaction blockers – biochemical, validation set, GST-AP2 beads, flow cytometry, pilot screen (AID 504541;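 active = inhibition above 54%, about 3 SD of non-fluorescent compounds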;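 also: AP2 carries R879A mutation and is captured from E. coli lysate; bead-bound FITC arrestin peptide fluorescence measuring arrestin peptide binding to AP2; 0% = DMSO wells and 100% = excess unlabeled arrestin peptide control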). The note with it: FITC arrestin peptide, at 10 µM, stronger effect = higher value, AP2 beta2 appendage fragment, R879A mutant.
The nature of experiment [12]: cytosolic pH regulators acting via V-ATPase – S. cerevisiae, pHLuorin, HTS validation (AID 504600; in the data active = response above about 15%;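 also: plate controls were DMSO for no effect and reference compound for full effect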). The note with it: V-ATPase proton transport, at 10 µM, stronger effect = higher value.
Experiment [13] has as its system anti-desmoglein-3 scFv antibody binding to human DSG3. In words: blockers of pathogenic pemphigus antibody–desmoglein-3 binding – biochemical, validation compound set, bead-based, flow cytometry, pilot screen (AID 588368).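 Also: signal is the median channel fluorescence of bead-bound GFP antibody.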 The note with it: Protein G beads, DSG3-Fc, scFv-GFP binding, at 10 µM, stronger effect = lower value.
Experiment [14] is described as follows: Nile Red efflux blockade in pump-expressing yeast – validation compound set, multiplex, phenotypic, pilot screen (AID 588506;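 active = efflux inhibition above 0.42, the validation set average plus 4 SD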;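 also: Nile Red retained in cells so higher fluorescence means more efflux inhibition; 0 = negative control wells and 1 = enniatin B 25 µM full block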). The settings on record: S. cerevisiae pump-expressing triplex, Nile Red efflux flow cytometry; at 10 µM; stronger effect = higher value; the pumps come from Candida albicans.
For experiment [15], the target named is ATP-binding cassette sub-family B member 6 (Homo sapiens) (UniProt Q9NP58). In words: blockers of ABCB6-driven porphyrin uptake – K562-ABCB6 cells, flow cytometry, validation set, pilot screen (AID 588550;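 active = inhibition above the screen-wide mean plus 3 SD, about 51%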;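 also: 0% = DMSO wells and 100% = benzethonium chloride 70 µM positive control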). The settings on record: K562-ABCB6 porphyrin accumulation, 1 h, at 10 µM, stronger effect = higher value.
The nature of experiment [16]: AML differentiation inducers, ER-HoxA9 marrow cells – cell-based, GFP/MAC1 double positive, flow cytometry, validation set, primary screen (AID 588685;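 active = differentiation response of at least 50%, scaled between solvent and reference control, from cells with both markers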;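 also: compound exposure lasts four days before antibody staining and flow analysis; 0% = DMSO wells and 100% = 5 µM fulvestrant positive control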). The settings on record: stronger effect = higher value, normalized: vehicle 0, fulvestrant 100.

ATP-binding cassette sub-family B member 6 (Homo sapiens), sequence (Q9NP58 whole entry, looked up): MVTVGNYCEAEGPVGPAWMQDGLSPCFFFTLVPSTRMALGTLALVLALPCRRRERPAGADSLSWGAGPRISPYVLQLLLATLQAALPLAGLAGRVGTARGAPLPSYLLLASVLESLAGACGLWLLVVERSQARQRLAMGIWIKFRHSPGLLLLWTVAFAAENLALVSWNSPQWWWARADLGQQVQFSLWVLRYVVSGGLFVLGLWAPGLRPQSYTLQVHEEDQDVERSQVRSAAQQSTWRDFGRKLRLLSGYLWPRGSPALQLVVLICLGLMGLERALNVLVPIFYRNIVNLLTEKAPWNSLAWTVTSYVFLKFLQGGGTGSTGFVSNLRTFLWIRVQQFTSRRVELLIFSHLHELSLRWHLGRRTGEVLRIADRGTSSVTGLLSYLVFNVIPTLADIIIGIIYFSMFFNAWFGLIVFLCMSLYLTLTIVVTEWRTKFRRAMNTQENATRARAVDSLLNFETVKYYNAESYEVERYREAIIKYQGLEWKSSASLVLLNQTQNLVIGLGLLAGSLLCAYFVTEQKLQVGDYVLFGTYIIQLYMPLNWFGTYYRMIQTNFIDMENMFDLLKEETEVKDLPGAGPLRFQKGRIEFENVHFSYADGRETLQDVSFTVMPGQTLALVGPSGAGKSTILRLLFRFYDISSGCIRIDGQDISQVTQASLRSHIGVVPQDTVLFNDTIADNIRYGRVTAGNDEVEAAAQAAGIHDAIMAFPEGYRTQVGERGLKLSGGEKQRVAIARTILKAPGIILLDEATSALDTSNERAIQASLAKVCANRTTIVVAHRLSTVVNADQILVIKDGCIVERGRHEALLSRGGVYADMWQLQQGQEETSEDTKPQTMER
Integrin beta-1 (Homo sapiens) + Integrin alpha-4 (Homo sapiens), sequence (P05556 whole entry, looked up): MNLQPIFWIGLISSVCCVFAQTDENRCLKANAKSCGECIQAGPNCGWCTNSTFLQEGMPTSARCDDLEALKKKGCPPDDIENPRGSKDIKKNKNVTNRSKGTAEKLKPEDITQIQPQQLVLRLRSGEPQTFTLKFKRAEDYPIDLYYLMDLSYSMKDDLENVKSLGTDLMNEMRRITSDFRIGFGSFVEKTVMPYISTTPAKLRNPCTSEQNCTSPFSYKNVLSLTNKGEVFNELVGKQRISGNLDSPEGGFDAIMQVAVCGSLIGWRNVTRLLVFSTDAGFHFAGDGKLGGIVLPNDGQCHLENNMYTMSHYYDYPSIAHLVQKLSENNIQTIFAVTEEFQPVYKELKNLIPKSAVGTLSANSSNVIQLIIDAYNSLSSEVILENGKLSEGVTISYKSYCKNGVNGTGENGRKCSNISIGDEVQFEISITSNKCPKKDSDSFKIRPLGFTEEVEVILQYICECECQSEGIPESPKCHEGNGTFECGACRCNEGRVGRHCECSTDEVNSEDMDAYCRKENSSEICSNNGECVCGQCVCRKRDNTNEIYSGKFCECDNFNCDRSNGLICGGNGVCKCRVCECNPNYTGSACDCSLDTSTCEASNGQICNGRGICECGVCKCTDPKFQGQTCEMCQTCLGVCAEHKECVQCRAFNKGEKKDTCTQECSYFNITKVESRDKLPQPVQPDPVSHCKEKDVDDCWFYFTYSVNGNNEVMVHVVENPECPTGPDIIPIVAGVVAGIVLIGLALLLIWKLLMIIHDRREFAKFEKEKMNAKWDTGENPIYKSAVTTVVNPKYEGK
Integrin beta-1 (Homo sapiens) + Integrin alpha-4 (Homo sapiens), sequence (P13612 whole entry, looked up): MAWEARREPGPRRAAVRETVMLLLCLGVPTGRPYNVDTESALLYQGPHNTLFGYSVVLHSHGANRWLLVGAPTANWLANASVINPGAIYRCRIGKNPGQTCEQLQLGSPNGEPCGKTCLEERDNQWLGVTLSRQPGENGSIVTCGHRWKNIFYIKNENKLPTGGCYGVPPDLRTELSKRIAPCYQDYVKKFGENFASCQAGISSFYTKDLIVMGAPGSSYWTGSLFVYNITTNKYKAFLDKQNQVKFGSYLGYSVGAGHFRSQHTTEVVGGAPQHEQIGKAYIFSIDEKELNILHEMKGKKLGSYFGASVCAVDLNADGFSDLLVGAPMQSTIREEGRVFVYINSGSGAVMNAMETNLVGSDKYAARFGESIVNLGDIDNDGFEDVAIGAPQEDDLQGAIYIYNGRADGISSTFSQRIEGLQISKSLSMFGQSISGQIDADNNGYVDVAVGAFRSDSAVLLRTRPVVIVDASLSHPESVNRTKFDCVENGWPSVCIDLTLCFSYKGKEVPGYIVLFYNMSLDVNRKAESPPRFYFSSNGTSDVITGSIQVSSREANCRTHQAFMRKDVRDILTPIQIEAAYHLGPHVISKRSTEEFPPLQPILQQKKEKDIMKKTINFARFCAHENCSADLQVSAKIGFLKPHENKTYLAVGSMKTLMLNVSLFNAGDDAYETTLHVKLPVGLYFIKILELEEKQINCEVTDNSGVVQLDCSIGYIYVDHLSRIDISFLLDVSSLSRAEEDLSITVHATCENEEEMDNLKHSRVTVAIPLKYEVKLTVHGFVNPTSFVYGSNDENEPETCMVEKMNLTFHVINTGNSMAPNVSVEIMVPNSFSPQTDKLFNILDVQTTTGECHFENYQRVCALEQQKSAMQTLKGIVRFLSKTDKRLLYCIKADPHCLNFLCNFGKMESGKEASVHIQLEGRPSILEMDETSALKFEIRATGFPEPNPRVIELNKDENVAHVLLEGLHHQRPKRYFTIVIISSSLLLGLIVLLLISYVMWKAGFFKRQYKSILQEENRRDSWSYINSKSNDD
Beta-2 adrenergic receptor (Homo sapiens), sequence (P07550 whole entry, looked up): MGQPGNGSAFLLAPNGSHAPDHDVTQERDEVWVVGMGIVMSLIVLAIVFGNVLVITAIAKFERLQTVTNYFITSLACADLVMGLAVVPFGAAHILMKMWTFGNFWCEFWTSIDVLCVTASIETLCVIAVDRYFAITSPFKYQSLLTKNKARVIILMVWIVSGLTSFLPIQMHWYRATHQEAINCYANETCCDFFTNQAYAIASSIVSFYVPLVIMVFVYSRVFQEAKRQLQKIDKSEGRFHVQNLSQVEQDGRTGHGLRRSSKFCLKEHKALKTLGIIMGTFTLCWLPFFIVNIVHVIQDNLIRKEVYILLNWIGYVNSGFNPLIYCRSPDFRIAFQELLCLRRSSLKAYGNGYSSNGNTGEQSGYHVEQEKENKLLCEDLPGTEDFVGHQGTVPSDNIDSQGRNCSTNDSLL
Beta-adrenergic receptor kinase 1 (Homo sapiens), sequence (P25098 whole entry, looked up): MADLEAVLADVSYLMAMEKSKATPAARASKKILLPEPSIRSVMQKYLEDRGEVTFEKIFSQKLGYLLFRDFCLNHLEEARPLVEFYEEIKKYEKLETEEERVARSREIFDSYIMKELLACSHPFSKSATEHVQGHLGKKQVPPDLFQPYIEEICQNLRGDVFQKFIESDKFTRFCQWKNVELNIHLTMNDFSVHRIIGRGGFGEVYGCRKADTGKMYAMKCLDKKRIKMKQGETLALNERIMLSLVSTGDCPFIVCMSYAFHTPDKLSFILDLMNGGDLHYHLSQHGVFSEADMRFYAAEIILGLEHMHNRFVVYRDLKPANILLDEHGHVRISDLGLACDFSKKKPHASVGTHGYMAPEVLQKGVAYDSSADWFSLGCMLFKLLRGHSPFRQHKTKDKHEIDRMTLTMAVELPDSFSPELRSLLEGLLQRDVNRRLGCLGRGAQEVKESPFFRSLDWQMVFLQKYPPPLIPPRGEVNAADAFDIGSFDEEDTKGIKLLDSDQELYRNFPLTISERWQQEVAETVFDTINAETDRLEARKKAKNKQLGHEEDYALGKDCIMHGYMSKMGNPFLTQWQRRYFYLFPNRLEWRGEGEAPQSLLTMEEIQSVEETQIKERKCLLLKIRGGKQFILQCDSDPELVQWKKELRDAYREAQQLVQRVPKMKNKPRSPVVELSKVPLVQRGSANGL
AP-2 complex subunit beta (Homo sapiens), sequence (P63010 whole entry, looked up, the tested form may be a part, one chain of several): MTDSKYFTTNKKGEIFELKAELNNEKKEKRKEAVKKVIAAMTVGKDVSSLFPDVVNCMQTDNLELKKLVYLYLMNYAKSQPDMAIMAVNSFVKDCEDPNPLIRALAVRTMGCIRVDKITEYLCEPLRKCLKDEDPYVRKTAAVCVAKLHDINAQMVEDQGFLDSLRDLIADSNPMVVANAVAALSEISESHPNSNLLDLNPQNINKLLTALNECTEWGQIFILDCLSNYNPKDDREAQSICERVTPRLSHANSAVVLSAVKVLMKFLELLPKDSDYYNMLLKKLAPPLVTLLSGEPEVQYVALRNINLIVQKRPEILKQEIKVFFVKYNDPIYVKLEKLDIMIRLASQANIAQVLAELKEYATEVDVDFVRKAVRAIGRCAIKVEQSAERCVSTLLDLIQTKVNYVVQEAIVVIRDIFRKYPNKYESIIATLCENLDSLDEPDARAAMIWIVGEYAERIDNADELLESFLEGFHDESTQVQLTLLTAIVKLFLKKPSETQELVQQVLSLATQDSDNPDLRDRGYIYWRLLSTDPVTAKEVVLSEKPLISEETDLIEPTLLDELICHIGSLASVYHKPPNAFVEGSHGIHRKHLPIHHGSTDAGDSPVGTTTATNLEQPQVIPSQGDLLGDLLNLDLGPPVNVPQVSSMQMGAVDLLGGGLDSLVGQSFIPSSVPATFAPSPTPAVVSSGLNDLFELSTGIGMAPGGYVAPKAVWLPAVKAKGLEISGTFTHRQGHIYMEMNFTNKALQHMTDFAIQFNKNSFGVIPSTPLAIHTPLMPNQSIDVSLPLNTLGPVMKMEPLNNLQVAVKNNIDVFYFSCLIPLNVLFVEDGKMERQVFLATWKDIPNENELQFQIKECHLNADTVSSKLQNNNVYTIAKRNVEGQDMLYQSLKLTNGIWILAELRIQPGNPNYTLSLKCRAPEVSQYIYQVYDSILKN

As to `O=C(NO)c1ccccc1O`, in [1], the percent of DMSO control GFP was 103% (inactive). Further, the GFP response vs DMSO in experiment [2] is 107% (inactive); in experiment [4], 94.8% (inactive). Further, in [3], the percent response of DMSO control is 105% (inactive). Moreover, the GFP response, % of DMSO in [5] was 106% (inactive). This compound also displayed a double positive events in experiment [6] of 63.6%. Besides, the vesicle binding response in experiment [6] is 158% (inactive). Also, the inhibition (as a rule, the drop in the measured response relative to a control, in per cent) in experiment [7] was 8.29% (inactive); in experiment [11], 36.8% (inactive); in experiment [15], 9% (inactive). Also, the superoxide response (% of plate) in [8] is 95.5% (inactive). Further, the aptamer binding inhibition in experiment [9] was 2% (inactive). The results for the response in experiment [10] and in experiment [12] were -0.56% (inactive) and -8.07% (inactive), respectively. The binding (% of control) in [13] was 98.8% (inactive). The efflux inhibition (fraction of control) in experiment [14] is 0.03 (inactive). Further, the differentiation response in experiment [16] was -13.3% (inactive).

As to `CSCC[C@H](NC(=O)OC(C)(C)C)C(=O)N1CCC(C(=O)N[C@@H](C)C(=O)O)CC1`, the percent of DMSO control GFP in experiment [1] was 99.6% (inactive). In addition, the GFP response vs DMSO in experiment [2] was 105% (inactive); in [4] it was 89.4% (inactive). Also, the percent response of DMSO control in experiment [3] is 102% (inactive). For the same compound, in experiment [5], the GFP response, % of DMSO is 98.8% (inactive). The compound further displayed a double positive events in [6] of 65.4%. The vesicle binding response in experiment [6] was 154% (inactive). Further, the inhibition in experiment [7] is 9.71% (inactive); in experiment [11], -16% (inactive); in [15] it was 8% (inactive). In addition, the superoxide response (% of plate) in [8] was 98.8% (inactive). In experiment [9], the aptamer binding inhibition is 2% (inactive). For the same compound, the response was 6.5% (inactive) in experiment [10] and -1.98% (inactive) in experiment [12]. In addition, the binding (% of control) in experiment [13] is 103% (inactive). Besides, the efflux inhibition (fraction of control) in experiment [14] was -0.22 (inactive). Moreover, in experiment [16], the differentiation response was 0.41% (inactive).

For the compound `c1ccc(CC2=NCCN2)cc1`, the percent of DMSO control GFP in experiment [1] was 104% (inactive). Moreover, the results for the GFP response vs DMSO in [2] and in experiment [4] were 107% (inactive) and 103% (inactive), respectively. Also, in experiment [3], the percent response of DMSO control is 100% (inactive). The GFP response, % of DMSO in experiment [5] was 102% (inactive). In experiment [6], this compound registered a double positive events of 61.8%. In addition, the vesicle binding response in experiment [6] is 181% (inactive). Further, the results for the inhibition in [7], in [11] and in [15] were 0% (inactive), -16.6% (inactive) and -5% (inactive), respectively. The superoxide response (% of plate) in [8] was 101% (inactive). Moreover, in [9], the aptamer binding inhibition is -2% (inactive). For the same compound, the values for the response in experiment [10] and in experiment [12] were -7.37% (inactive) and 1.43% (inactive), respectively. For the same compound, the binding (% of control) in experiment [13] is 98% (inactive). The efflux inhibition (fraction of control) in experiment [14] is -0.07 (inactive). Besides, the differentiation response in experiment [16] was 14.9% (inactive).

With `C=CC1=C(C(=O)O)N2C(=O)C(NC(=O)Cc3ccccc3)C2SC1` (stereo not given), the percent of DMSO control GFP in experiment [1] was 101% (inactive). Further, the GFP response vs DMSO was 103% (inactive) in [2] and 82.8% (inactive) in experiment [4]. In addition, the percent response of DMSO control in experiment [3] is 105% (inactive). For the same compound, the GFP response, % of DMSO in [5] was 100% (inactive). For the same compound, the double positive events in experiment [6] amounted to 62%. For the same compound, the vesicle binding response in experiment [6] is 134% (inactive). Further, the values for the inhibition in experiment [7], in experiment [11] and in experiment [15] were 13.2% (inactive), 15.3% (inactive) and 7% (inactive), respectively. The superoxide response (% of plate) in experiment [8] was 96.1% (inactive). Moreover, in [9], the aptamer binding inhibition is 86% (active). The results for the response in experiment [10] and in [12] were 0.41% (inactive) and 1.11% (inactive), respectively. For the same compound, in experiment [13], the binding (% of control) was 101% (inactive). In addition, in experiment [14], the efflux inhibition (fraction of control) was 0.01 (inactive). The differentiation response in experiment [16] is -31.2% (inactive).

`CC(C)(C)NCC(O)COc1ccccc1C(=O)CCc1ccccc1` (stereo not given): the percent of DMSO control GFP in experiment [1] was 101% (inactive). Also, the GFP response vs DMSO in experiment [2] was 101% (inactive); in experiment [4], 108% (inactive). Besides, the percent response of DMSO control in experiment [3] was 96.4% (inactive). The GFP response, % of DMSO in experiment [5] was 122% (inactive). In experiment [6], this compound displayed a double positive events of 60.4%. For the same compound, the vesicle binding response in experiment [6] is 196% (inactive). In addition, the inhibition in experiment [7] was 44% (inactive); in experiment [11], -9.53% (inactive); in experiment [15], 8% (inactive). Also, the superoxide response (% of plate) in experiment [8] is 129% (inactive). Besides, in [9], the aptamer binding inhibition is -1% (inactive). Further, the values for the response in experiment [10] and in experiment [12] were -37.6% (inactive) and -4.49% (inactive), respectively. For the same compound, in experiment [13], the binding (% of control) is 104% (inactive). Further, the efflux inhibition (fraction of control) in experiment [14] is 0.04 (inactive). In experiment [16], the differentiation response is 46.2% (inactive).

The record behind these values is PubChem BioAssay.
